Measurements taken from the supplement of paper PMC10849652.
The full data set covers some 7,900 targets. This sample favours those with a hit. About 0.6% of all pairs of compound and target were hits. Values without a mark were called inactive.

How the values were obtained:
Test in all cases: log2 fold change, soluble protein after heating vs DMSO (PISA); higher = thermal stabilisation; K562 cells, 10 uM, 30 min; active = over 0.2 and 3.5 SD of the protein, either way, in both replicates (recomputed)
[1] = compound: C#Cc1cccc(Nc2ncnc3cc(OCCOC)c(OCCOC)cc23)c1 [erlotinib]
How it was run: (§1)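 Soluble protein was quantified by TMTpro 16plex LC-MS/MS after channel sums were equalised. It was obtained as the supernatant after 21,000xg for 90 min from pooled aliquots of K562 cells (2×10^6 cells/mL, 10 μM compound, 30 min) heated for 3 min across 48°C-58°C and extracted in PBS with 0.5% NP-40 at 4°C. Thermal stability values are relative to control samples and come from duplicates. They are given as log2 fold changes.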

[2] = compound: C/C(=N\NC(=O)C1=CC(=CC=C1)S(=O)(=O)N2CCOCC2)/C3=C(C=CC(=C3)Cl)O
How it was run: as §1

[3] = compound: C1=CC(=C(C=C1Cl)C2=NC3=NC=CN=C3C(=N2)NC4=CC=NC=C4)F
How it was run: as §1

[4] = compound: C1=CC(=CC=C1C2=NC3=C(N2)C=C(C=C3)C(=O)N)OC4=CC=C(C=C4)Cl
How it was run: as §1

[5] = compound: C1=CC2=C(C=CC(=C2)/C=C\3/C(=O)NC(=NCC4=CC=CS4)S3)N=C1
How it was run: as §1

[6] = compound: C1=CC2=NC=CN=C2C=C1/C=C/3\C(=O)NC(=O)S3
How it was run: as §1

[7] = compound: C1=CC=C(C=C1)C2=NC(=C(N2)C3=CC=NC=C3)C4=CC(=C(C=C4)Cl)O
How it was run: as §1

[8] = compound: C1=CC=C2C(=C1)C3=NNC4=CC=CC(=C43)C2=O
How it was run: as §1

[9] = compound: C1CCN(C1)C(=O)NC2=CC=CC(=C2)NC3=NC=C(C(=N3)NCCC4=CN=CN4)Br
How it was run: as §1

[10] = compound: C1CN(CCC1(CC2=CC=C(C=C2)Cl)N)C3=NC=NC4=C3C=CN4
How it was run: as §1

UniProt Q99460, sequence (Q99460 whole entry, looked up): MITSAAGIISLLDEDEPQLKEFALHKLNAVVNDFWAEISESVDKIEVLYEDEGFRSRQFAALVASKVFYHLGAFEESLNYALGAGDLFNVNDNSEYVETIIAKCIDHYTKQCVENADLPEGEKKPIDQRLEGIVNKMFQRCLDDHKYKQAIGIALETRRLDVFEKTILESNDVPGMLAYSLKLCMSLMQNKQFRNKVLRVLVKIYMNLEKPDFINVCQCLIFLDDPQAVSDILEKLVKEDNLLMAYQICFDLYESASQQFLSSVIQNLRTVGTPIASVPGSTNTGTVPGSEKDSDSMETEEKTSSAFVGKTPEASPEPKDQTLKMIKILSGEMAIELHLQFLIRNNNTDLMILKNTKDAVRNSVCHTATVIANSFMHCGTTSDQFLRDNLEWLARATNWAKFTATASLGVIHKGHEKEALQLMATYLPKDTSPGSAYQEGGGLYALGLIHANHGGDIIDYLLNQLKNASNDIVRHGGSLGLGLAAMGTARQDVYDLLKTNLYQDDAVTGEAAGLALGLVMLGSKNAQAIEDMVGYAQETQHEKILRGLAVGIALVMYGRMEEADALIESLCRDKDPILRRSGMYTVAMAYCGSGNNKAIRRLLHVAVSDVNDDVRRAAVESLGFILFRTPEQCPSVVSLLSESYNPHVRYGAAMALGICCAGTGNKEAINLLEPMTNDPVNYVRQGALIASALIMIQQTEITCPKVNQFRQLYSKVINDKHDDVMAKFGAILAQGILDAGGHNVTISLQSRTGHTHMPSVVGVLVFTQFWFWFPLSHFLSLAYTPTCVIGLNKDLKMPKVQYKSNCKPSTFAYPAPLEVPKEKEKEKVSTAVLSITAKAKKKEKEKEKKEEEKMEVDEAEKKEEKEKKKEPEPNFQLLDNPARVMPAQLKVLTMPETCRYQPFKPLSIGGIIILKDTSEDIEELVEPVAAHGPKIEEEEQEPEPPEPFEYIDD
UniProt P13861, sequence (P13861 whole entry, looked up): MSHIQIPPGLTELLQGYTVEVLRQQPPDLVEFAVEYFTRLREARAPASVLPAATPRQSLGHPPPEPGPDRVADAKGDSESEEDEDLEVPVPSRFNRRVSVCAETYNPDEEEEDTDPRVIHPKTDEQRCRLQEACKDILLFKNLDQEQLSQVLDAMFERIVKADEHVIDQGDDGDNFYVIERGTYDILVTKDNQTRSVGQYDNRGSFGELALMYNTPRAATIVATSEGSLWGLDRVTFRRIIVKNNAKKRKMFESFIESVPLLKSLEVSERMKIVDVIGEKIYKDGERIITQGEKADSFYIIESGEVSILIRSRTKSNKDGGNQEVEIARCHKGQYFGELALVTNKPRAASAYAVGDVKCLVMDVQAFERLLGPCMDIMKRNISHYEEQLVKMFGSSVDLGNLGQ
UniProt Q9NTI5, sequence (Q9NTI5 whole entry, looked up): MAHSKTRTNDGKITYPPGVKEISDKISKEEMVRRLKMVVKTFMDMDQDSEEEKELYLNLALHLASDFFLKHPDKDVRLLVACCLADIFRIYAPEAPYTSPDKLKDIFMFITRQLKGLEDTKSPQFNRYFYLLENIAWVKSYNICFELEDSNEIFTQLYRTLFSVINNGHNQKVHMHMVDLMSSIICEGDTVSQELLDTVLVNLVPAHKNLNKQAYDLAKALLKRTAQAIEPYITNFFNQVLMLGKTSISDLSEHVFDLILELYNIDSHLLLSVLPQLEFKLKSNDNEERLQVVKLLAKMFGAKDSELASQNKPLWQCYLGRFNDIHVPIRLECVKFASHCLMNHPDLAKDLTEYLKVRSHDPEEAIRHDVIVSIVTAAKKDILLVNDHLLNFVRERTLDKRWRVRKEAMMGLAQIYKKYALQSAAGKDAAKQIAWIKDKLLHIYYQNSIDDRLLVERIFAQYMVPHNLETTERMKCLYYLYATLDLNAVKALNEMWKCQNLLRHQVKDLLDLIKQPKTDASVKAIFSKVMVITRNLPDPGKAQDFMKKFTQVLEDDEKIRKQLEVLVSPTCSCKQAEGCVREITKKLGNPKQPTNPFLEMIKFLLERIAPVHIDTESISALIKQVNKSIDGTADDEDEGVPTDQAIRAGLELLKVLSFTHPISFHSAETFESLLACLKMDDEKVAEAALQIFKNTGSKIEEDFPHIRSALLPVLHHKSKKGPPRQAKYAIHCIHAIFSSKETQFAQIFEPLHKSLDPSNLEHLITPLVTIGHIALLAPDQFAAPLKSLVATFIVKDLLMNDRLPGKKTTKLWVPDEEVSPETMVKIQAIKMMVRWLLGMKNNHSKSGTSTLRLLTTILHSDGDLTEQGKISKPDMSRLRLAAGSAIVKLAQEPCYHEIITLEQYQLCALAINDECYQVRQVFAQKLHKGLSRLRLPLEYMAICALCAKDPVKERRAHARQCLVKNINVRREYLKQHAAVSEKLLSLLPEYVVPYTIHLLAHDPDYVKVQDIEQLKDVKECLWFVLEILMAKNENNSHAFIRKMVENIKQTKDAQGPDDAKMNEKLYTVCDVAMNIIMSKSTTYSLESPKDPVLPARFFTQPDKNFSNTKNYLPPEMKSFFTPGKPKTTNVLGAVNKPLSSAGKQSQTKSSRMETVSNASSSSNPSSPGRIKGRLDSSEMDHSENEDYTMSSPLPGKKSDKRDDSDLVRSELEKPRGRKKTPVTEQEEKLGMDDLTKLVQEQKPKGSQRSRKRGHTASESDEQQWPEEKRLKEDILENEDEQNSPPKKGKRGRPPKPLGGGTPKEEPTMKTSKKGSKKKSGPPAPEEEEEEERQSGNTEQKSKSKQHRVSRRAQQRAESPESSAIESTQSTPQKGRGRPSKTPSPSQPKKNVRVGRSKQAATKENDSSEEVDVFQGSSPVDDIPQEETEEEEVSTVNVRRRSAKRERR
UniProt Q8N4L2, sequence (Q8N4L2 whole entry, looked up): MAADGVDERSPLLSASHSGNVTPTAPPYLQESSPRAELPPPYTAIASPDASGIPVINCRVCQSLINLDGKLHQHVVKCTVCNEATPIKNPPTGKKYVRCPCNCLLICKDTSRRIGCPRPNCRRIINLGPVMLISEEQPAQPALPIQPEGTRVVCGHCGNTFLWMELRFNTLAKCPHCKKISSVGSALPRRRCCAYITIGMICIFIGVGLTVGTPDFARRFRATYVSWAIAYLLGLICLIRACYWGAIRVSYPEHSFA
UniProt Q15004, sequence (Q15004 whole entry, looked up): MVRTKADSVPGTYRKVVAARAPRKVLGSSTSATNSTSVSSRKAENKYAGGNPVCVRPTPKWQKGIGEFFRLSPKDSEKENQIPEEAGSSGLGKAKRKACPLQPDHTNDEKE
UniProt Q8NCC3, sequence (Q8NCC3 whole entry, looked up): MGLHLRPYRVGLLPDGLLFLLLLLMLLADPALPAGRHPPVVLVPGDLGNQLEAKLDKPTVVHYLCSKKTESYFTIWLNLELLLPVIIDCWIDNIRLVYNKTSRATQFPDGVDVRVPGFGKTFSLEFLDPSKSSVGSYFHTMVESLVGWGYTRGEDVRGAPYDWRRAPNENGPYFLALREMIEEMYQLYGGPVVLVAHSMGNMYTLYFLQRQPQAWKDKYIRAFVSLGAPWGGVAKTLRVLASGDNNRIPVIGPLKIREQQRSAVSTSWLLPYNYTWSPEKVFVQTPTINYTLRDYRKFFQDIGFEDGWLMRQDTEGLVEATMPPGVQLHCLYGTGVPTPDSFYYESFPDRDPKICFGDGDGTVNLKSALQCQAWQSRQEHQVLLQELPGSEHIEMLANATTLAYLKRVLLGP
UniProt Q8NEB9, sequence (Q8NEB9 whole entry, looked up): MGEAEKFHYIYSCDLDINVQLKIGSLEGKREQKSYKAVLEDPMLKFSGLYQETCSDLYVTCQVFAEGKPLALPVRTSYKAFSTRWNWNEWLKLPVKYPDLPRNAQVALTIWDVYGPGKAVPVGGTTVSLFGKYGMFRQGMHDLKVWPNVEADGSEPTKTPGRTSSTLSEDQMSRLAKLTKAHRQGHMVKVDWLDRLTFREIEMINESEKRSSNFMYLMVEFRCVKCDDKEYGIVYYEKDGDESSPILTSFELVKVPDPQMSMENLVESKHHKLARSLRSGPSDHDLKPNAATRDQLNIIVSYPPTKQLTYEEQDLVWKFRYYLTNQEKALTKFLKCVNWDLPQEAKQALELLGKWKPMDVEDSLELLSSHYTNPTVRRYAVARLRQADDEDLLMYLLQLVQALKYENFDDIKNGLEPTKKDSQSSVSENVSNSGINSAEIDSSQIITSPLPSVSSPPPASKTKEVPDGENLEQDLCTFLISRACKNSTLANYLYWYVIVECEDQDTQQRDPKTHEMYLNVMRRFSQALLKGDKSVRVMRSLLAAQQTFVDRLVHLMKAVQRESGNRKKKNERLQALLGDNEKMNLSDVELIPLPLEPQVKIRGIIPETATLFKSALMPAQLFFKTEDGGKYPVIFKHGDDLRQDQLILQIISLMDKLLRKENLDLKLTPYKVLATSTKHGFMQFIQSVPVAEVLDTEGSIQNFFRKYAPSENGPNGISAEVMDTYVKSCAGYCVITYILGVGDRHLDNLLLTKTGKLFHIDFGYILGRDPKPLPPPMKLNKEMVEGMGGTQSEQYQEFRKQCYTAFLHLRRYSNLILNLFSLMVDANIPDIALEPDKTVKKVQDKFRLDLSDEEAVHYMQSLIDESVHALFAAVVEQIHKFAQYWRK
UniProt Q8WUA2, sequence (Q8WUA2 whole entry, looked up): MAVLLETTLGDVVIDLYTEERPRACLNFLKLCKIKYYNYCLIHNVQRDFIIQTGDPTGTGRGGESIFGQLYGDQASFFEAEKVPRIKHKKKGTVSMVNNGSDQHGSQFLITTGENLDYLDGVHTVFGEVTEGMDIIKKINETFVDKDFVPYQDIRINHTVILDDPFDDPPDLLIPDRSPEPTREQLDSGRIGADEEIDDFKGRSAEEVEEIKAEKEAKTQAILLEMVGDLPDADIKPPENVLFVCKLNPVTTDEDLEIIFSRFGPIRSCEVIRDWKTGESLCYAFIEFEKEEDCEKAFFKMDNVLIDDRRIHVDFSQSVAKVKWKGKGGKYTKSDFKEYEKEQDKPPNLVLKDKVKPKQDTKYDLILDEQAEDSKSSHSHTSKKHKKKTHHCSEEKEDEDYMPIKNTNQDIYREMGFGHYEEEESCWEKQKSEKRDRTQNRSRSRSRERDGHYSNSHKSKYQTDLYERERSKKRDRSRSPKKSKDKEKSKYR

| Target | log2 fold change [1] | log2 fold change [2] | log2 fold change [3] | log2 fold change [4] | log2 fold change [5] | log2 fold change [6] | log2 fold change [7] | log2 fold change [8] | log2 fold change [9] | log2 fold change [10] |
| --- | --- | --- | --- | --- | --- | --- | --- | --- | --- | --- |
| PLA2G15 (UniProt Q8NCC3) | 0.064 | 0.004 | 0.038 | -0.02 | 0.026 | 0.035 | -0.007 | 0.021 | 0.01 | 0.052 |
| PEX13 (UniProt Q92968) | 0.026 | 0.03 | 0.026 | 0.009 | 0.048 | 0.073 | -0.01 | 0.005 | 0.038 | 0.036 |
| POLR2B (UniProt P30876) | -0.008 | -0.014 | -0.025 | 0.024 | -0.006 | 0.047 | 0.045 | 0.009 | 0.068 | -0.063 |
| PSMD1 (UniProt Q99460) | -0.08 | -0.074 | 0.028 | 0.021 | -0.061 | -0.018 | 0.062 | 0.034 | 0.001 | -0.025 |
| PNPLA2 (UniProt Q96AD5) | 0.017 | 0.052 | 0.007 | -0.021 | 0.045 | 0.063 | -0.015 | -0.027 | 0.101 | -0.034 |
| PCK2 (UniProt Q16822) | 0.025 | -0.224 (active) | 0.108 | -0.009 | 0.038 | -0.016 | -0.023 | 0.072 | -0.018 | -0.001 |
| PSMD12 (UniProt O00232) | -0.064 | 0 | -0.017 | -0.003 | -0.023 | -0.016 | 0.009 | 0.066 | -0.042 | -0.049 |
| PRKACA (UniProt P17612) | 0.013 | 0.033 | -0.054 | -0.016 | -0.034 | 0.042 | 0.087 | -0.025 | -0.142 | 0.047 |
| PRKAR2A (UniProt P13861) | -0.002 | 0.013 | -0.024 | 0.062 | 0.082 | -0.005 | -0.021 | -0.004 | -0.177 | -0.486 (active) |
| PHF5A (UniProt Q7RTV0) | 0.008 | -0.005 | 0.03 | -0.034 | -0.049 | 0.017 | -0.03 | -0.05 | -0.02 | 0.022 |
| PPIL4 (UniProt Q8WUA2) | 0.011 | 0.056 | -0.049 | 0.043 | -0.023 | 0 | 0.04 | -0.009 | -0.06 | -0.044 |
| PIP4P2 (UniProt Q8N4L2) | 0.014 | -0.066 | 0.026 | 0.039 | 0.009 | 0.145 | 0.063 | -0.002 | 0.014 | -0.007 |
| PRPF31 (UniProt Q8WWY3) | 0.105 | 0.194 | 0.05 | 0 | 0.217 | 0 | 0.027 | 0.076 | -0.067 | 0.129 |
| PCLAF (UniProt Q15004) | 0.073 | -0.017 | -0.066 | 0.016 | -0.039 | 0.033 | -0.105 | -0.13 | -0.036 | 0.032 |
| POLD1 (UniProt P28340) | 0.063 | 0.039 | -0.009 | -0.016 | 0.023 | -0.024 | 0.05 | -0.058 | -0.02 | -0.022 |
| PSMB4 (UniProt P28070) | -0.056 | -0.024 | -0.003 | 0.001 | -0.024 | -0.035 | -0.028 | 0.001 | 0.008 | 0.037 |
| PXK (UniProt Q7Z7A4) | 0.062 | 0.019 | -0.006 | 0.022 | 0.074 | 0.018 | 0.251 (active) | 0.019 | 0.014 | 0.004 |
| PRKCG (UniProt P05129) | -0.04 | 0.058 | 0.052 | 0.04 | 0.144 | -0.033 | 0.074 | 0.023 | -0.052 | -0.138 |
| PRG4 (UniProt Q92954) | 0.002 | -0.109 | 0.011 | -0.085 | 0.15 | 0.024 | -0.139 | -0.171 | -0.143 | 0.031 |
| PDS5B (UniProt Q9NTI5) | -0.023 | 0.002 | 0.001 | 0.043 | 0.092 | 0.12 | 0.061 | 0.013 | -0.302 | -0.287 |
| PARG (UniProt Q86W56) | 0.063 | 0.067 | 0.034 | -0.015 | 0.063 | 0.059 | 0.043 | 0.063 | -0.079 | -0.071 |
| PPOX (UniProt P50336) | 0.112 | 0.415 | 0.156 | 0.416 | 0.039 | -0.004 | 0.095 | 0.013 | 0.051 | -0.011 |
| POLA2 (UniProt Q14181) | 0.042 | 0.086 | 0.021 | -0.033 | 0.048 | 0.048 | -0.044 | -0.013 | -0.063 | -0.004 |
| PIK3C3 (UniProt Q8NEB9) | -0.005 | -0.004 | -0.157 | -0.005 | 0.011 | 0.087 | -0.007 | 0.048 | -0.024 | 0.06 |
| PARN (UniProt O95453) | 0 | 0.052 | 0.08 | -0.008 | -0.028 | 0.034 | -0.019 | -0.001 | -0.02 | 0.109 |
| PIR (UniProt O00625) | -0.027 | -0.058 | 0.025 | 0.464 (active) | 0.111 | 0.031 | -0.027 | 0.225 (active) | -0.053 | -0.002 |
| PLIN2 (UniProt Q99541) | 0.033 | 0.028 | 0.043 | -0.038 | 0.023 | 0.101 | 0 | -0.089 | 0.028 | -0.068 |
| QRSL1 (UniProt Q9H0R6) | 0.024 | 0.052 | 0.118 | -0.002 | 0.06 | -0.023 | 0.071 | -0.032 | 0.017 | -0.116 |
| PRCP (UniProt P42785) | -0.028 | 0.013 | 0.049 | -0.025 | -0.052 | 0.014 | -0.019 | -0.001 | 0.038 | 0.052 |
| PSMD9 (UniProt O00233) | 0.015 | 0.015 | 0.022 | -0.012 | -0.068 | 0.041 | 0.006 | 0.008 | 0.009 | 0.03 |
